Here are results for 17 compounds from paper PMC5540273 (PLoS ONE, 2017).

Structures are written as SMILES. “And” between values parts separate entries of the source, which are not always exact repeats. Equal values may be shown once. Read-outs that look alike come from different tables or passages of the source.

For test [1], the system named is PAK4. The following applies: concentration: 1 μM, replicates: in singlicate, n = 1.
Test [2] has as its system PAK6. Particulars: concentration: 1 μM, replicates: in singlicate, n = 1.
In test [3] the test system is PAK7. The following applies: concentration: 1 μM, replicates: in singlicate, n = 1.
For test [4], the system named is T1, PCTK1.
T1 construct: gene CDK16
Particulars: concentration: 1 μM, replicates: in singlicate, n = 1.

Test [5] deals with T2, PCTK2.
T2 construct: gene CDK17
Particulars: concentration: 1 μM, replicates: in singlicate, n = 1.

In test [6] the test system is T3, PCTK3.
T3 construct: gene CDK18
Particulars: concentration: 1 μM, replicates: in singlicate; n = 1.

In test [7] the test system is PDGFRA. The following applies: concentration: 1 μM, replicates: in singlicate, n = 1.
Test [8] relates to PDGFRB. Particulars: concentration: 1 μM, replicates: in singlicate, n = 1.
The subject of test [9] is PDPK1. The following applies: concentration: 1 μM, replicates: in singlicate, n = 1.
Test [10] deals with PFTAIRE2. Particulars: concentration: 1 μM, replicates: in singlicate, n = 1.
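Also: KINOMEscan kinase panel screen.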

Take `Cc1cccc(-c2nc(Nc3ccc4ncsc4c3)c3ccccc3n2)n1` [GW867588]: the “%Inh” value is reported as 8% in [1]; 0% in test [2]; 8% in test [3]; 0% in test [4]; 0% in test [5]; 0% in [6]. Moreover, the “%Inh” value worked out at 33% in [7], 0% in test [8], 0% in test [9] and 0% in test [10].

For `CN1c2ccc(NCc3ccc(F)cc3)cc2-c2c(cnn2C)S1(=O)=O`, the “%Inh” value in test [1], in test [2], in [3], in [4], in [5] and in test [6] was 0% throughout. Further, the “%Inh” value in [7], in test [8], in [9] and in test [10] was 0% throughout.

On to `COc1cc2ncn(-c3cc(OCc4sccc4Cl)c(C(N)=O)s3)c2cc1OC` [GSK448459], for which the “%Inh” value is 0% in [1]; 6% in test [2]; 0% in test [3]; 4% in [4]; 0% in test [5]; 13% in [6]. Also, the “%Inh” value in test [7] was 25%; in test [8] it was 76%; in test [9], 0%; in test [10], 0%.

With `CC(C)(CN)c1nc(-c2ccc(Cl)c(O)c2)c(-c2ccncc2)[nH]1.O=C(O)C(F)(F)F` [SB-477794], the “%Inh” value in [1] was 0%; in [2] (1 µM) it was 10% and 0%; in [3] (1 µM), 21% and 25%; in test [4] (1 µM), 4% and 0%; in [5] (1 µM), 99.7% and 0%; in test [6], 0%. The “%Inh” value is 59% in [7]; 99.5% and 98.1% in test [8] (1 µM); 0% in test [9]; 14% and 7% in test [10] (1 µM).

On to `COc1ccc(COc2cc(-n3cnc4ccccc43)sc2C(N)=O)cc1` [GSK1024304], for which the “%Inh” value was 0% in [1]; 0% in [2]; 5% in test [3]; 0% in [4]; 0% in [5]; 11% in test [6]. Also, the “%Inh” value in test [7] was found to be 0%; in [8], 31%; in test [9], 3%; in [10] it was 17%.

On to `Cc1nnc(-c2ccc3occ(-c4ccc(C(C)O)cc4)c3c2)o1` (centres unmarked), for which the “%Inh” value in test [1] stood at 10%; in [2] it was 11%; in [3], 1%; in [4] it was 18%; in test [5], 11%; in test [6], 1%. For the same compound, the “%Inh” value in test [7] is recorded as 0%; in [8] it was 8%; in [9], 0%; in [10], 0%.

Turning to `Cc1cn2c(=O)cc(N3CCOCC3)nc2n1Cc1cccc(Cl)c1Cl` [GSK2334006], the “%Inh” value in [1] is listed as 0%; in test [2] it was 2%; in test [3] it was 0%; in test [4] it was 5%; in [5] it was 9%; in test [6], 13%. In addition, the “%Inh” value in test [7] was found to be 0%; in [8], 31%; in test [9], 25%; in [10], 22%.

In the case of `CCCCCc1nc2c(N)ncnc2n1CCCCC` [SKF-97255], the “%Inh” value in test [1] worked out at 6%; in [2], 0%; in test [3], 0%; in [4], 0%; in test [5], 0%; in [6] it was 0%. Besides, the “%Inh” value in [7] is 0%; in [8], 73%; in test [9] it was 0%; in test [10], 0%.

On to `COc1ccc(CNC(=O)NC2CCN(c3ccnc(Nc4ccc(OC)cc4)n3)C2)cc1` (centres unmarked) [GSK1379727], for which the “%Inh” value in [1] was 0%; in [2], 0%; in test [3], 1%; in test [4], 0%; in test [5], 0%; in test [6], 4%. The “%Inh” value in test [7] was found to be 0%; in [8], 20%; in [9], 0%; in test [10], 7%.

In the case of `c1ccc(-c2n[nH]cc2-c2ccnc3ccccc23)nc1` [GW271431], the “%Inh” value came out at 0% in test [1]; 11% in test [2]; 8% in [3]; 0% in test [4]; 0% in test [5]; 20% in test [6]. For the same compound, the “%Inh” value in [7] came to 0%; in [8], 20%; in [9], 0%; in [10] it was 36%.

Turning to `NCCNS(=O)(=O)c1ccc(-c2ccnc3[nH]ccc23)cc1` [GSK977617], the “%Inh” value in test [1] (1 µM) was 82% and 75%; in test [2] (1 µM) it was 73% and 61%; in [3] (1 µM), 90.8% and 77%; in test [4] (1 µM), 1% and 2%; in test [5] (1 µM), 7% and 0%; in test [6], 0%. Besides, the “%Inh” value is 11% and 10% in test [7] (1 µM); 80% and 65% in test [8] (1 µM); 11% and 0% in test [9] (1 µM); 25% in test [10].

In the case of `[2H]C([2H])(c1cccc(C(F)(F)F)c1C)n1ccn2c(=O)nc(N3CCOCC3)cc12` [GSK2336394], the “%Inh” value in test [1] worked out at 0%; in [2], 0%; in test [3] it was 0%; in test [4], 4%; in test [5], 0%; in test [6] it was 11%. In addition, the “%Inh” value was 0% in test [7], 15% in test [8], 0% in [9] and 0% in test [10].

Take `Cc1cccc(-c2nc(-c3ccc(S(C)(=O)=O)cc3)sc2-c2ccncc2)c1`: the “%Inh” value in [1] was determined as 10%; in test [2], 18%; in test [3] it was 0%; in test [4], 0%; in test [5], 0%; in [6] it was 0%. Further, the “%Inh” value in test [7] was found to be 10%; in test [8], 0%; in test [9] it was 26%; in test [10] it was 10%.

As to `O=C(Nc1n[nH]c2cc(-c3cccc(F)c3)ccc12)C1CC1` [SB-735464], the “%Inh” value is reported as 0% in test [1]; 0% in [2]; 0% in test [3]; 5% in test [4]; 6% in test [5]; 0% in test [6]. Further, the “%Inh” value in test [7] turned out to be 42%; in test [8] it was 67%; in test [9], 0%; in test [10], 26%.

Turning to `O=C(NOCC1CC1)c1ccc(F)c(F)c1Nc1ccc(I)cc1Cl`, the “%Inh” value was 0% in test [1]; 0% in test [2]; 3% in test [3]; 0% in test [4]; 0% in test [5]; 1% in test [6]. For the same compound, the “%Inh” value is reported as 0% in [7], 8% in test [8], 0% in [9] and 0% in test [10].

For `COc1ccc(Nc2nccc(N3CCC(NC(=O)Nc4cc(C)ccc4C)C3)n2)cc1` (centres unmarked) [GSK1379741], the “%Inh” value in [1] is 0%; in test [2], 0%; in [3], 0%; in test [4] it was 3%; in test [5] it was 9%; in [6], 6%. Moreover, the “%Inh” value in test [7] was found to be 0%; in test [8], 2%; in test [9] it was 0%; in test [10], 13%.

As for `Fc1ccc(-c2nn3c(OCC(F)(F)F)cccc3c2-c2ccncc2)cc1` [GW514784], the “%Inh” value in test [1] came out at 0%; in test [2], 0%; in [3] it was 16%; in test [4], 0%; in [5], 15%; in test [6] it was 0%. The “%Inh” value was 0% in [7], 21% in [8], 0% in test [9] and 7% in test [10].
